Results reported in publication PMC12136788.
Substitutions are numbered along the chain they refer to. The full ranking holds about 24,000 sequences; the median of “enrichment r” is about 0.99, and the highest 2% start at about 3.7. The full list was thinned out, with the highest values kept by preference.

T1: UNK ZnF1-3 (human, UniProt Q9C0B0 31-174)
T1 sequence: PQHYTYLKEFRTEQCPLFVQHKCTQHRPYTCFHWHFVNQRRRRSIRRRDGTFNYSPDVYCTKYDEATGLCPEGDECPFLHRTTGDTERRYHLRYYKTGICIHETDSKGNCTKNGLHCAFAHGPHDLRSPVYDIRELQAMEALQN

B1: 55264158_55264526_802_CDS_ENSMUSG00000022185_ENSMUST00000148754|mouse|control|control (ssRNA)
RNA: GGGAGUUCUACAGUCCGACGAUCGAUGGACCUCCGGGUUAAGGUAUCUCCUAAUGUUACUUUCUUUACUUCGUGCUCCACAGGUGGGGGCAAGGCAACCUCCACUGACACCUGGGGUGGCGCCGGCAGCUCGGCUUCAGGCUCCAACAGAGGAUUGAGCAUCA
B2: chrX:71549400:71549401:+_ENSMUSG00000019087_ENSMUST00000019231|mus_hu|mus_mus_mus_hu_False|18_48 (ssRNA)
RNA: GGGAGUUCUACAGUCCGACGAUCGCAGUAGGAAGAGGGAAGCUCUUCAGUCCAGUGCGCUGCAGGGUGGGAAAGCAACAACACGGAACCAAUACUCCCCUCAACCCCCCCACUGGCAUGUCACACAACAAUCUGGGUCAAAGACAACAGAGGAUUGAGCAUCA
B3: chr6:42636609:42636610:-_ENSMUSG00000036667_ENSMUST00000045054|mus_hu|FALSE|FALSE (ssRNA)
RNA: GGGAGUUCUACAGUCCGACGAUCGGCAUCAAUACAGUAAACCCCCAGGGAGUCUUUCACUUCUGGCUCAACCUUUGCAUCCACUCCAGAGCCCUCGAGGAUUUUGGCCAAAGGUGCCAGGGAUGGGUGUACACCAAUGGGAGCCAACAGAGGAUUGAGCAUCA
B4: chr2:153237265:153237266:-_ENSMUSG00000061411_ENSMUST00000109784|mus_mus|mus_mus_mus_hu_False|1_1 (ssRNA)
RNA: GGGAGUUCUACAGUCCGACGAUCAAAAAAAAAAAAAAAAAAGUGUCCUUGUGCCCAAAGUCUCAGGUGCUUGGAGUGUGGCUAGAAACAGCUCUUUUGGAUCCCACCUCUUUCAAAAACAAAAUGUACCAACUGGUAGGCAGGCAACAGAGGAUUGAGCAUCA
B5: chr2:153237265:153237266:-_ENSMUSG00000061411_ENSMUST00000109784|mus_mus|mus_mus_mus_hu_False|58_58 (ssRNA)
RNA: B4 RNA with U78C, G79A, A137G, G138A, C140G, A141C, G142A
B6: chr2:153237265:153237266:-_ENSMUSG00000061411_ENSMUST00000109784|mus_hu|FALSE|FALSE (ssRNA)
RNA: B4 RNA with A137G, G138A, C140G, A141C, G142A
B7: chr2:153237265:153237266:-_ENSMUSG00000061411_ENSMUST00000109784|mus_mus|mus_mus_mus_hu_False|28_28 (ssRNA)
RNA: B4 RNA with A115G, A137G, G138A, C140G, A141C, G142A
B8: chr2:153237265:153237266:-_ENSMUSG00000061411_ENSMUST00000109784|mus_mus|mus_mus_mus_hu_False|28_58 (ssRNA)
RNA: B4 RNA with U78C, G79A, A115G, A137G, G138A, C140G, A141C, G142A
B9: chr18:65376317:65376318:+_ENSMUSG00000024589_ENSMUST00000163516|mus_mus|motif|central (ssRNA)
RNA: GGGAGUUCUACAGUCCGACGAUCUGCUAUACCAACAGAAAACUAUCCCUUUCCUAGGAAACACUAGACAGGCUCAUGUCCGGACGCGGCAGCUGCUUCUCUGGCACACUGAAAACACUCUGGGGUGGAGUGUGCAUACACAGACAACAGAGGAUUGAGCAUCA
B10: 113287723_113287843_2736_3pUTR_ENSG00000114999_ENST00000233336|human|control|control (ssRNA)
RNA: GGGAGUUCUACAGUCCGACGAUCCCUUUUUCAUUGUAAGUUCUCACAUCUCAUCAUGUUCAAGGAGGCAUUGAUUUUCUCCUCUUUUGUAAAAGUCUCACCUGACUGCAGAAAUGUUUUCUUGAGCCAAGUAGAAAUGAGGAACAACAGAGGAUUGAGCAUCA
B11: chr2:153237265:153237266:-_ENSMUSG00000061411_ENSMUST00000109784|mus_mus|mus_mus_mus_hu_False|1_28 (ssRNA)
RNA: B4 RNA with A115G
B12: chr3:149686290:149686291:-_ENSG00000070087_ENST00000452853|perfect_dup|FALSE|FALSE (ssRNA)
RNA: GGGAGUUCUACAGUCCGACGAUCUCCAAGAGUCAAACCGUUGGUAAAGAAACCUUCCCGGUCUUUUCCUACAAUCAUAUCUAUUUCUACUGGCGUGAUGCUCUGGAAGACGCCCCCGGCCGUGGCUGCCCAGACGUAUUUGGCCAACAGAGGAUUGAGCAUCA
B13: 153895285_153895405_106_5pUTR_ENSG00000143614_ENST00000368655|human|control|control (ssRNA)
RNA: GGGAGUUCUACAGUCCGACGAUCGGCACAGGGGAUCCAGACCCUGCUGACGGGACUAGGGACGGGGGUAGGGGAGGGGGGCGGGCCGGACCGGGGCGGGCGGGCGGAGCAGACACUGCGGUACAGACGGGGGCAGCGGCGGCGCAACAGAGGAUUGAGCAUCA
B14: chr14:76904540:76904541:+_ENSMUSG00000022010_ENSMUST00000022587|mus_mus|FALSE|FALSE (ssRNA)
RNA: GGGAGUUCUACAGUCCGACGAUCAAAGAAAUGGAAAAAUGUCUCAGUUGGUAAACUCCUAGAUCCAUCGCCACUGGUCUACACCAUUGGGAUUUCAUGCAAUUGCAGCCAAAUUAAAAAAACAGCCCCGUGGAAAAAAAAGAGCAACAGAGGAUUGAGCAUCA
B15: chr1:88750987:88750988:+_ENSMUSG00000053333_ENSMUST00000065694|mus_mus|FALSE|FALSE (ssRNA)
RNA: GGGAGUUCUACAGUCCGACGAUCUGAUAAGCCUCUUGUGUCCUGUGGUAUGGGGGUGUUCUCAUCUUUCAUAACUGGAGUACUAGAAUCUUCUUUUCCUCUGUCAGGAGUAGAGAUUGACAAUUUCUUAACACCAUCAACCAGCAACAGAGGAUUGAGCAUCA
B16: chr18:33744517:33744518:+_ENSG00000134759_ENST00000351393|hu_hu|motif|central (ssRNA)
RNA: GGGAGUUCUACAGUCCGACGAUCUAAGAACUUCUCAUUAGGUGAGAAGGCCAUCUGCGUGACUGUCAAACUGUGGAAAACGGAAUUCUGCACCUGUUUCCAAGAUGUAGUGUUCCAAAGAAUGAUAGCUGCAUGCUCUUUCUUCAACAGAGGAUUGAGCAUCA
B17: chr4:115894766:115894767:+_ENSMUSG00000028698_ENSMUST00000030464|mus_hu|mus_mus_mus_hu_True|38_38 (ssRNA)
RNA: GGGAGUUCUACAGUCCGACGAUCUUCCACACGGAAAUGUACUUCGGGUUUUCCAACGGCCAGUACCAGUCCGGCCAAACUACCCGAACAGGGUCCUGUCCUCCUCUCCUACAGAACACAACAAAAUGCCCCCGAACUUUCAAGCAACAGAGGAUUGAGCAUCA
B18: chr14:31813938:31813939:-_ENSMUSG00000021917_ENSMUST00000162092|perfect_dup|motif|central (ssRNA)
RNA: GGGAGUUCUACAGUCCGACGAUCAACUAUGUAGACAGUCCACCCAAACUGUUCAGCCACGUACCCGUAGAUAAACCCAACGGUUGCAGAAAAAAGAAUGAUCCCCUGAAACAUCUGUUCAGCUAGUUUCUGCCCCUUGUAAUCCAACAGAGGAUUGAGCAUCA
B19: chr3:138121269:138121270:+_ENSG00000158186_ENST00000289104|hu_hu|FALSE|FALSE (ssRNA)
RNA: GGGAGUUCUACAGUCCGACGAUCCAGGUGGCUUCCUUGUCUCUUUGAGAGGUGGGAAAGCCCGUGCCCUCUGGGCAAAGCCAGACCCUGUCUGCUCCCUGCCCACCUGCCCUUCUCCCUUCCUGUACCAAGUCCUUGGGCCAACAACAGAGGAUUGAGCAUCA
B20: chr2:153237265:153237266:-_ENSMUSG00000061411_ENSMUST00000109784|mus_mus|mus_mus_mus_hu_False|1_58 (ssRNA)
RNA: B4 RNA with U78C, G79A
B21: chr7:72892646:72892647:-_ENSG00000009954_ENST00000339594|hu_hu|FALSE|FALSE (ssRNA)
RNA: GGGAGUUCUACAGUCCGACGAUCCUUGUCACUGUGCUUCCCUGGUUUCUUGGCAGGUGGGCCUUUUUUAGGAAUGUGAAAGUUAGUGUGCAGCUUAUUGGGCGACAUCAUCUUCAUCAUUUCUUCUAGAUGUUCUUCAGGAGACAACAGAGGAUUGAGCAUCA
B22: chr2:153237265:153237266:-_ENSMUSG00000061411_ENSMUST00000109784|mus_mus|mus_mus_mus_hu_False|8_18 (ssRNA)
RNA: GGGAGUUCUACAGUCCGACGAUCAAAAAAAAAAAAAAAAAAGUGUCCUUGUGCCCAAAGUCUCAGGUGCUUGGAGUGUGGCUAGAAACAGCUCUUUUGGAUCCCACCUCUUUCAAAAAACAGUGUACCAACUGGUGGAGGCAGCAACAGAGGAUUGAGCAUCA
B23: chr10:70731730:70731731:+_ENSG00000165732_ENST00000354185|hu_hu|motif|central (ssRNA)
RNA: GGGAGUUCUACAGUCCGACGAUCAACCUCAGGGAUGUCUAACCCACGUGCAGCAACAUUGGUUGCCACCAAAACUCCAAAACGGCCAUUUCUAAAACCUUUCAGGGUGAUUUCCCUUUGCUUCUGUGGAAUGUCUCCAUGCAACAACAGAGGAUUGAGCAUCA
B24: chr2:153237265:153237266:-_ENSMUSG00000061411_ENSMUST00000109784|mus_hu|motif|central (ssRNA)
RNA: B4 RNA with U82G, A83G, A137G, G138A, C140G, A141C, G142A
B25: chr2:25965407:25965408:-_ENSG00000143970_ENST00000336112|hu_mus|FALSE|FALSE (ssRNA)
RNA: GGGAGUUCUACAGUCCGACGAUCAUGUGCUGCCGGAAUAAAAUCUCUAGGCAGGCUCUUUUCAUCAGAUGCUUGGCCUCUAGAGAAUAUGUAAUUCUCCUGGCCUAAAGUGGUUUGCUCACUCACUGGUGCCUCAGUCUUACCCAACAGAGGAUUGAGCAUCA
B26: chr2:209110096:209110097:-_ENSG00000138413_ENST00000345146|hu_hu|FALSE|FALSE (ssRNA)
RNA: GGGAGUUCUACAGUCCGACGAUCUUCUUCAAAGUUAUGUACCAGGUAUGUCACCUUUUGGGUUCCGUCACUUGGUGUGUAGGUUAUCUCUACUUUUCCAGGCCCAGGAACAACAAAAUCAGUUGCUCUGUAUUGAUCCCCAUACAACAGAGGAUUGAGCAUCA
B27: chr2:153237265:153237266:-_ENSMUSG00000061411_ENSMUST00000109784|mus_mus|mus_mus_mus_hu_False|1_78 (ssRNA)
RNA: B4 RNA with G66A

Each binder was assayed against T1, UNK ZnF1-3 (assay: nsRBNS (natural sequence RNA bind-n-seq); RBNS binding buffer (assumed for nsRBNS): 25 mM Tris pH 7.5, 150 mM KCl, 3 mM MgCl2, 0.01% Triton X-100, 500 ug/ml BSA, 20 U/ml SUPERase-In, 4 C; UNK is unkempt and MSI1 is Musashi-1; names of the RNAs are library labels; protein concentration not given here; high values mean tight binding).

Row | Binder | binding signal [enrichment R]
1 | B1 | 0.664
2 | B2 | 1.29
3 | B3 | 1.69
4 | B4 | 6.8
5 | B5 | 4.5
6 | B6 | 6.49
7 | B7 | 3.18
8 | B8 | 3.57
9 | B9 | 1.06
10 | B10 | 0.859
11 | B11 | 3.93
12 | B12 | 0.967
13 | B13 | 0.68
14 | B14 | 3.35
15 | B15 | 0.857
16 | B16 | 0.574
17 | B17 | 0.864
18 | B18 | 1.33
19 | B19 | 0.645
20 | B20 | 7.14
21 | B21 | 0.485
22 | B22 | 5.27
23 | B23 | 0.937
24 | B24 | 5.88
25 | B25 | 0.767
26 | B26 | 0.472
27 | B27 | 8.18
